Results filed as inconclusive are left out. A call without a number means that no potency is given here. Activity calls are given as the source filed them. The call rests on the fitted dose curve; in most records, active means well fitted inhibition curve with a large enough effect; inconclusive means small, poorly fitted or top-dose-only effect; inactive means flat fitted curve, though single readings scatter.
Tests used:
Assay in all cases: qHTS profiling for inhibitors of Plasmodium falciparum proliferation (AID 504749); further: nearly all actives have a fitted effect of over 60% in size
Conditions in all cases: P. falciparum in erythrocytes, SYBR Green DNA, 72 h; series mostly up to 28.7 µM
[1] = tested on: DIV30
Summary of the method: (§1)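 Fluorescence of SYBR Green-bound parasite DNA, read at 485/535 nm, served as the growth measure. Infected erythrocytes were cultured with compound 72 h; artemisinin (0.29 uM) and DMSO wells defined the normalization range.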

[2] = tested on: Dd2
Summary of the method: as §1

[3] = tested on: ECU
Summary of the method: as §1

[4] = tested on: FAB9
Summary of the method: as §1

[5] = tested on: GB4
Summary of the method: as §1

[6] = tested on: HB3
Summary of the method: as §1

[7] = tested on: ICS
Summary of the method: as §1

[8] = tested on: JCK
Summary of the method: as §1

[9] = tested on: N140
Summary of the method: as §1

[10] = tested on: P93_24
Summary of the method: as §1

[11] = tested on: P94_40
Summary of the method: as §1

[12] = tested on: PAD
Summary of the method: as §1

[13] = tested on: PC15
Summary of the method: as §1

[14] = tested on: PC26
Summary of the method: as §1

[15] = tested on: PC49
Summary of the method: as §1

[16] = tested on: SC27B
Summary of the method: as §1

[17] = tested on: TAB109
Summary of the method: as §1

[18] = tested on: TAB113
Summary of the method: as §1

[19] = tested on: TAB165
Summary of the method: as §1

[20] = tested on: W2
Summary of the method: as §1
Potency means the concentration at half of the fitted maximal effect.

`NS(=O)(=O)c1cc(Cl)c(Cl)c(S(N)(=O)=O)c1` was tested, and the Potency [1] was “inactive”, the Potency [2] was “inactive” and the Potency [3] was “inactive”. For the same compound, the outcome [4] was “inactive”, the Potency [5] was “inactive” and the Potency [6] was “inactive”. The Potency [7] was “inactive”, the outcome [8] was “inactive” and the Potency [9] was “inactive”. The Potency [10] was “inactive”, the Potency [11] was “inactive” and the Potency [12] was “inactive”. The outcome [13] was “inactive”, the Potency [14] was “inactive” and the outcome [15] was “inactive”. For the same compound, the Potency [16] was “inactive”, the Potency [17] was “inactive” and the Potency [18] was “inactive”. For the same compound, the Potency [19] was “inactive” and the Potency [20] was “inactive”.

For `COc1ccnc(CS(=O)c2nc3ccc(OC(F)F)cc3[nH]2)c1OC` (centres undefined), the Potency [2] was “inactive”, the Potency [3] was “inactive” and the outcome [4] was “inactive”. The Potency [5] was “inactive”, the Potency [6] was “inactive” and the Potency [7] was “inactive”. The outcome [8] was “inactive”, the Potency [9] was “inactive” and the Potency [10] was “inactive”. The Potency [11] was “inactive”, the Potency [12] was “inactive” and the outcome [13] was “inactive”. The outcome [15] was “inactive”, the Potency [16] was “inactive” and the Potency [17] was “inactive”. For the same compound, the Potency [18] was “inactive”, the Potency [19] was “inactive” and the Potency [20] was “inactive”.

With `CN1CCN2c3ncccc3Cc3ccccc3C2C1` (centres undefined) the Potency [1] was “inactive”, the Potency [3] was “inactive” and the outcome [4] was “inactive”. The Potency [6] was “inactive”, the Potency [7] was 11.2 µM (active) and the outcome [8] was “inactive”. For the same compound, the Potency [11] was “inactive”, the outcome [13] was “inactive” and the outcome [15] was “inactive”. The Potency [16] was “inactive”, the Potency [17] was “inactive” and the Potency [18] was “inactive”. The Potency [19] was “inactive”.

In the case of `Fc1ccc(C(c2ccc(F)cc2)N2CCN(CC=Cc3ccccc3)CC2)cc1`, the Potency [1] was 16.9 µM (active), the Potency [5] was 16.9 µM (active) and the Potency [20] was 8.49 µM (active).

For `COc1cc2c(cc1OC)CC(=O)N(CCCN(C)C[C@H]1Cc3cc(OC)c(OC)cc31)CC2`, the Potency [2] was “inactive”, the Potency [3] was “inactive” and the outcome [4] was “inactive”. The Potency [5] was “inactive”, the Potency [6] was “inactive” and the outcome [8] was “inactive”. For the same compound, the Potency [9] was “inactive”, the Potency [10] was “inactive” and the Potency [11] was “inactive”. The Potency [12] was “inactive”, the outcome [13] was “inactive” and the Potency [14] was “inactive”. The outcome [15] was “inactive”, the Potency [16] was “inactive” and the Potency [17] was “inactive”. The Potency [18] was “inactive” and the Potency [19] was “inactive”.

`CC(C)CN(C[C@@H](O)[C@H](Cc1ccccc1)NC(=O)O[C@H]1CO[C@H]2OCC[C@H]21)S(=O)(=O)c1ccc(N)cc1` was tested, and the Potency [2] was “inactive”, the Potency [3] was “inactive” and the outcome [4] was “inactive”. The Potency [5] was “inactive”, the Potency [6] was “inactive” and the outcome [8] was “inactive”. For the same compound, the Potency [10] was “inactive”, the Potency [11] was “inactive” and the outcome [13] was “inactive”. The Potency [14] was “inactive”, the outcome [15] was “inactive” and the Potency [16] was “inactive”. For the same compound, the Potency [17] was “inactive”, the Potency [18] was “inactive” and the Potency [19] was “inactive”.

In the case of `COc1c(C)c2c(c(O)c1CC=C(C)CCC(=O)OCCN1CCOCC1)C(=O)OC2`, the Potency [1] was 12 µM (active), the Potency [2] was 11.2 µM (active) and the Potency [3] was 10 µM (active). The outcome [4] was “inactive”, the Potency [5] was 6.75 µM (active) and the Potency [7] was 7.94 µM (active). For the same compound, the Potency [9] was 8.91 µM (active), the Potency [10] was 7.08 µM (active) and the Potency [11] was 7.94 µM (active). The Potency [12] was 11.2 µM (active), the outcome [13] was “inactive” and the outcome [15] was “inactive”. For the same compound, the Potency [16] was 5.01 µM (active), the Potency [17] was 7.08 µM (active) and the Potency [18] was 5.01 µM (active). The Potency [19] was 5.01 µM (active) and the Potency [20] was 6.01 µM (active).

For `N#CC(c1ccc(Cl)cc1)c1c(Cl)cc(-n2ncc(=O)[nH]c2=O)cc1Cl` (centres undefined), the Potency [1] was “inactive”, the Potency [2] was “inactive” and the Potency [3] was “inactive”. For the same compound, the outcome [4] was “inactive”, the Potency [5] was “inactive” and the Potency [6] was “inactive”. The outcome [8] was “inactive”, the Potency [9] was “inactive” and the Potency [10] was “inactive”. The Potency [11] was “inactive”, the Potency [12] was “inactive” and the outcome [13] was “inactive”. For the same compound, the Potency [14] was “inactive”, the outcome [15] was “inactive” and the Potency [16] was “inactive”. For the same compound, the Potency [17] was “inactive”, the Potency [18] was “inactive” and the Potency [19] was “inactive”. The Potency [20] was “inactive”.

In the case of `C=C1c2cccc(O)c2C(O)=C2C(=O)[C@@]3(O)C(O)=C(C(N)=O)C(=O)[C@@H](N(C)C)[C@@H]3[C@@H](O)[C@H]12`, the Potency [1] was “inactive”, the Potency [2] was 1.78 µM (active) and the Potency [3] was “inactive”. For the same compound, the outcome [4] was “inactive”, the Potency [5] was “inactive” and the outcome [8] was “inactive”. The Potency [9] was “inactive”, the Potency [11] was “inactive” and the Potency [12] was “inactive”. The outcome [13] was “inactive”, the Potency [14] was “inactive” and the outcome [15] was “inactive”. For the same compound, the Potency [16] was “inactive”, the Potency [17] was “inactive” and the Potency [18] was “inactive”.

In the case of `Cc1cc2nc3c(=O)[nH]c(=O)nc-3n(CC(O)C(O)C(O)CO)c2cc1C` (centres undefined), the Potency [1] was “inactive”, the Potency [2] was “inactive” and the Potency [3] was “inactive”. The outcome [4] was “inactive”, the Potency [6] was “inactive” and the Potency [7] was “inactive”. For the same compound, the outcome [8] was “inactive”, the Potency [9] was “inactive” and the Potency [10] was “inactive”. The Potency [11] was “inactive”, the Potency [12] was “inactive” and the outcome [13] was “inactive”. The Potency [14] was “inactive”, the outcome [15] was “inactive” and the Potency [16] was “inactive”. For the same compound, the Potency [17] was “inactive”, the Potency [18] was “inactive” and the Potency [19] was “inactive”.

In the case of `N#Cc1c(N(CC(=O)O)CC(=O)O)sc(C(=O)O)c1CC(=O)O`, the Potency [1] was “inactive”, the Potency [2] was “inactive” and the Potency [3] was “inactive”. The outcome [4] was “inactive”, the Potency [5] was “inactive” and the Potency [6] was “inactive”. For the same compound, the Potency [7] was “inactive”, the outcome [8] was “inactive” and the Potency [9] was “inactive”. For the same compound, the Potency [10] was “inactive”, the Potency [11] was “inactive” and the Potency [12] was “inactive”. For the same compound, the outcome [13] was “inactive”, the Potency [14] was “inactive” and the outcome [15] was “inactive”. The Potency [16] was “inactive”, the Potency [17] was “inactive” and the Potency [18] was “inactive”. The Potency [19] was “inactive” and the Potency [20] was “inactive”.

For `O=C(O)c1nc(=O)[nH]c(=O)[nH]1`, the Potency [1] was “inactive”, the Potency [2] was “inactive” and the Potency [3] was “inactive”. The outcome [4] was “inactive”, the Potency [5] was “inactive” and the Potency [6] was “inactive”. For the same compound, the Potency [7] was “inactive”, the outcome [8] was “inactive” and the Potency [9] was “inactive”. For the same compound, the Potency [10] was “inactive”, the Potency [11] was “inactive” and the Potency [12] was “inactive”. For the same compound, the outcome [13] was “inactive”, the Potency [14] was “inactive” and the outcome [15] was “inactive”. The Potency [16] was “inactive”, the Potency [17] was “inactive” and the Potency [18] was “inactive”. The Potency [19] was “inactive” and the Potency [20] was “inactive”.

`O=C1C(CCC(O)c2ccc(F)cc2)C(c2ccc(O)cc2)N1c1ccc(F)cc1` (centres undefined) was tested, and the Potency [1] was “inactive”, the Potency [2] was “inactive” and the Potency [3] was “inactive”. For the same compound, the outcome [4] was “inactive”, the Potency [5] was “inactive” and the Potency [6] was “inactive”. For the same compound, the Potency [7] was “inactive”, the outcome [8] was “inactive” and the Potency [9] was “inactive”. For the same compound, the Potency [10] was “inactive”, the Potency [11] was “inactive” and the Potency [12] was “inactive”. For the same compound, the outcome [13] was “inactive”, the Potency [14] was “inactive” and the outcome [15] was “inactive”. The Potency [16] was “inactive”, the Potency [17] was “inactive” and the Potency [18] was “inactive”. For the same compound, the Potency [19] was “inactive” and the Potency [20] was “inactive”.

With `CS(=O)(=O)c1ccc(C2=C(c3ccccc3)C(=O)OC2)cc1` the Potency [1] was “inactive”, the Potency [2] was “inactive” and the Potency [3] was “inactive”. For the same compound, the outcome [4] was “inactive”, the Potency [5] was “inactive” and the Potency [6] was “inactive”. For the same compound, the Potency [7] was “inactive”, the outcome [8] was “inactive” and the Potency [9] was “inactive”. For the same compound, the Potency [10] was “inactive”, the Potency [11] was “inactive” and the Potency [12] was “inactive”. For the same compound, the outcome [13] was “inactive”, the Potency [14] was “inactive” and the outcome [15] was “inactive”. The Potency [16] was “inactive”, the Potency [17] was “inactive” and the Potency [18] was “inactive”. For the same compound, the Potency [19] was “inactive” and the Potency [20] was “inactive”.

With `CN1CC(=O)N2C(Cc3c([nH]c4ccccc34)[C@H]2c2ccc3c(c2)OCO3)C1=O` (some centres undefined) the Potency [1] was “inactive”, the Potency [2] was “inactive” and the Potency [3] was “inactive”. For the same compound, the outcome [4] was “inactive”, the Potency [5] was “inactive” and the Potency [6] was “inactive”. The outcome [8] was “inactive”, the Potency [9] was “inactive” and the Potency [11] was “inactive”. For the same compound, the Potency [12] was “inactive”, the outcome [13] was “inactive” and the Potency [14] was “inactive”. For the same compound, the outcome [15] was “inactive”, the Potency [16] was “inactive” and the Potency [17] was “inactive”. For the same compound, the Potency [18] was “inactive”, the Potency [19] was “inactive” and the Potency [20] was “inactive”.

In the case of `Clc1ccc(COC(Cn2ccnc2)c2ccc(Cl)cc2Cl)c(Cl)c1` (centres undefined), the Potency [1] was 5.73 µM (active), the Potency [3] was 1.26 µM (active) and the Potency [5] was 5.1 µM (active). For the same compound, the Potency [6] was 3.55 µM (active), the Potency [7] was 1 µM (active) and the Potency [9] was 2.24 µM (active). The Potency [10] was 1.41 µM (active), the Potency [11] was 2.82 µM (active) and the Potency [12] was 3.55 µM (active). The Potency [14] was 2.56 µM (active), the outcome [15] was “inactive” and the Potency [16] was 2.82 µM (active). For the same compound, the Potency [17] was 3.98 µM (active), the Potency [18] was 3.16 µM (active) and the Potency [19] was 1 µM (active). The Potency [20] was 2.28 µM (active).

From PubChem BioAssay (NCATS)
